For 38 molecules, growth results are on record in PubChem BioAssay (NCI).

SMILES strings stand for the structures. Compounds without any hit were thinned out: in the full panel of roughly 83,000, 20% have a hit.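 Assay: single dose, 48 h. Readout: percent growth (0 = no net growth; negative = cell death). Active: <10.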 Unmarked numbers belong to inactive results. The source made the active and inactive calls.

For the assay, the system named is NCI-H322M lung. The experiment in a line: NCI-60 one-dose screen, 48 h (100 = growth as untreated, 0 = no growth, -100 = all killed). The settings on record: 10 µM unless noted.
Turning to `COc1cc(Cn2ncc3ccc(NC(=O)c4cc5ccccc5oc4=N)cc32)cc(OC)c1OC`, the growth is 89.6%.
In the case of `N=C1C(c2nc(-c3ccc(Br)cc3)cs2)=C(O)CN1Cc1cccnc1`, the growth was 50.2%.
Turning to `COc1ccc(/C=C/c2c(C(=O)/C=C/c3cccs3)c(C)nc3ccccc23)cc1`, the growth is 89.7%.
With `N#C/C(=C\c1ccc(Br)cc1)n1nnc2cc(F)c(F)cc21`, the growth is 58.6%.
Next, `C[C@@H]1N=C(c2ccc3ccccc3n2)Nc2nc3ccccn3c2C1=O`: 97.3%.
Regarding `CCCCc1ccc(Nc2ccc(Nc3ccc(CCCC)cc3S(=O)(=O)O)c3c2C(=O)c2ccccc2C3=O)c(S(=O)(=O)O)c1`, the growth was 96.3%.
As for `COc1ccc(OC)c2c1[nH]c(=O)c1c3ncccc3cn21`, the growth is 48.5%.
As for `COc1ccc(NC(=O)CSc2nc(C)c(C(C)=O)n2-c2ccc(Cl)cc2)cc1`, the growth is 100%.
As to `COc1cccc(-c2nn(-c3ccccc3)cc2-c2ccnc(NCCNC(=O)Nc3cccc(C(F)(F)F)c3)c2)c1`, the growth was 35.8%.
Take `O=C(NCCCNc1cc(-c2cn(-c3ccccc3)nc2-c2cccc(O)c2)ccn1)c1ccccc1`: the growth is 75.2%.
The result for `Cc1cc(NCc2cc(Nc3ccnc4cc(Cl)ccc34)ccc2F)nc(N2CCCC2)n1` reads 30.6%; that for `Oc1ccc(CN2CCC(N3CCOCC3)CC2)c2cccnc12`, 57%.
For `CCN(CC)c1nc(SCC(=O)Nc2nc3ccc(C)cc3s2)nc(-c2ccccc2)c1C#N`, the growth was 88.8%.
Next, `Clc1cccc(Cl)c1C(Nc1nc2ccccc2s1)Nc1nc2ccccc2s1`: 106%.
`C[C@H]1[C@H]2[C@H]3CC[C@@H]4[C@@]5(C)C/C(=C/c6cccnc6)C(=O)C(C)(C)[C@@H]5CC[C@@]4(C)[C@]3(C)CC[C@]23CO[C@]1(C)[C@@H](C(=O)/C=C\c1cccnc1)C3`: the growth was 46.4%.
As to `O=c1ccn2nc3ccccc3c2[nH]1`, the growth is 97.8%.
On to `COc1ccccc1NC(=O)N/C(N)=N/c1nc2ccccc2s1`, for which the growth is 41.6%.
Regarding `COc1c(CCC[P+](c2ccccc2)(c2ccccc2)c2ccccc2)cc2c(c1OC)OCO2`, the growth was 45.4%.
In the case of `COc1ccc(C(=O)Nn2c(NCC(=O)N3c4ccccc4Sc4ccccc43)nnc2-c2ccc(O)cc2)cc1`, the growth is 104%.
For `COc1ccc(-c2nc3c(c(=O)n2C(C)=O)C(c2ccc(Cl)cc2)c2sc4c(Cl)cccc4c2O3)cc1` (stereo not drawn), the growth is -5.66% (active).
Regarding `Cc1nc2c(c(N3CCCc4ccccc43)n1)CCC2`, the growth is 54.5%.
As to `CC1=C([Se]CC(OC(=O)CC[Se]c2ccccc2)C(=O)NCCCCCC(=O)OCc2ccccc2)C(=O)c2ccccc2C1=O` (stereo not drawn), the growth is 2.53% (active).
For `Cc1cc(NCCCCNc2ccnc3cc(Cl)ccc23)nc(Nc2ccc(C(=O)N3CCCC3)cc2)n1`, the growth is 67.6%.
Turning to `Cc1ccc(N(C(=O)CCc2c[nH]c3ccccc23)[C@H](C(=O)Nc2ccc(Cl)cc2)c2cccc([N+](=O)[O-])c2)cc1`, the growth was 79.1%.
With `O=c1[nH]c2ccccc2n1C1CCN(CCOc2ccccc2)CC1`, the growth is 98.8%.
For the molecule `c1ccc2c(c1)nc(CN1CCOCC1)n1cc(N3CCCC3)nc21`, the growth is 103%.
Regarding `CC/C=C1/C(=O)C=C[C@@H]1C/C=C\CCCC(=O)O`, the growth was 113%.
Take `COC(=O)[C@]12CC[C@@H](C)[C@H](C)[C@@H]1C1=CC[C@@H]3[C@@]4(C)C(C=O)=C[C@@](C)(COS(C)(=O)=O)C4[C@H](O)C[C@@]3(C)[C@]1(C)CC2` (stereo partly drawn): the growth was -1.44% (active).
As to `CCCCCCCCn1ccc2cc(NC(=O)Cn3cc(CN4CCCC4)nn3)ccc21`, the growth was 49.5%.
Turning to `CCCCCCCOc1c(OC)cc(C2CC(=O)Nc3c2c(C)nn3-c2nc3ccccc3[nH]2)cc1OC` (stereo not drawn), the growth was 2.06% (active).
`COc1cc(-c2nc(N3CCN(C)CC3)c3ccccc3n2)cc(OC)c1OC`: the growth was 84.4%.
Next, `CCC(CO)Nc1nc2ccc(Cl)cc2c2ccccc12` (stereo not drawn): 47.2%; `NS(=O)(=O)c1ccc(-n2nc(C(=O)N/N=C\c3ccc(F)cc3)cc2-c2ccc(Cl)cc2)cc1`: 89.6%.
Take `O=S(=O)(NCCCNc1cc(-c2c(-c3cccc(O)c3)nc3sccn23)ccn1)c1cccc(Cl)c1`: the growth is 85.5%.
In the case of `CC(=O)n1c(-c2ccc(Cl)cc2)nc2c(c1=O)C(c1ccc(Cl)cc1)c1sc3c(Cl)cccc3c1O2` (stereo not drawn), the growth was 16.7%.
Take `C=C(C)[C@@H]1CC[C@]2(C(=O)NC3CCCCC3)CC[C@]3(C)[C@H](CC[C@@H]4[C@@]5(C)CCC(=O)C(C)(C)[C@@H]5CC[C@]43C)[C@@H]12`: the growth is 91.9%.
The result for `O=[N+]([O-])c1ccc(-c2cc(-c3ccc(Nc4nc(Nc5ccc(Cl)cc5)nc(Nc5ccc(Cl)cc5)n4)cc3)no2)cc1` reads 88.4%; that for `Cc1c2c(c(C)c3c1oc1cc(O)ccc13)C(=O)N(CCN1CCCCC1)C2=O`, 85.9%.
